Experimental data taken from PubChem BioAssay AID2314 (National Center for Advancing Translational Sciences (NCATS), 2010).
The campaign covered roughly 300,000 compounds. About 37,000 (12%) were called active. Cut-off read from the data, not from the text of the source: active = max response mostly above about 13% (no sharp cut-off); inactive = mostly below about 14%. The full list was thinned out, with actives kept by preference.

Test: Cycloheximide Counterscreen for Small Molecule Inhibitors of Shiga Toxin; note: read at 38.3 µM for the half of the compounds with a filed dose; 0% is about no effect
Conditions: cell reporter, cycloheximide protein synthesis inhibition counterscreen; hits give high values

SMILES	max response
CCc1ccc(-c2nc(SCC(=O)NC3CCCC3)n[nH]2)cc1	18.2% (active)
CC(=O)N1CCN(CC(C)(C)NS(=O)(=O)c2ccc(C)cc2)CC1	-1.04% (inactive)
CC(=O)Nc1ccc(NC(=S)NC(=O)c2ccc([N+](=O)[O-])c(C)c2)cc1	17.1% (active)
COC(=O)c1c(NC(=O)CN(c2ccc(C)c(C)c2)S(C)(=O)=O)sc2c1CCCC2	-3.45% (inactive)
CCCCn1ccnc1C(=O)c1cccc(S(=O)(=O)N2c3ccccc3CC2C)c1 (centres undefined)	-2.53% (inactive)
CCn1c(SC)nc(O)c(C(c2ccc(OC)c(O)c2)c2c(O)nc(SC)n(CC)c2=O)c1=O	18.8% (inactive)
CCOC(=O)c1cnc(SCC(=O)Nc2ccccc2C(=O)OC)nc1N	-1.91% (inactive)
COc1ccccc1Oc1ccc(N2CC(C(=O)OCC(=O)c3ccc(F)cc3)CC2=O)cc1 (centres undefined)	1.71% (inactive)
O=C(OCC(=O)N1CCN(C(=O)c2ccco2)CC1)c1ccccc1Cc1ccccc1	34.9% (inactive)
O=C(c1ccncc1)N1CCN(c2ccc3ccccc3n2)CC1	8.94% (inactive)
COCCCNC(=O)[C@H]1N2C(=O)c3ccccc3C2SC1(C)C (some centres undefined)	-1.51% (inactive)
CC(C)(C)OC(=O)NC(Cc1ccccc1)C(=O)NC(CSC1CCCCO1)C(=O)NN (centres undefined)	-1.92% (inactive)
COc1ccc(Cl)cc1NC(=O)CCS(=O)(=O)c1ccc(Br)cc1	-3.81% (inactive)
O=C(CSCc1ccc(Cl)cc1)N1CCN(Cc2ccc3c(c2)OCO3)CC1	10.5% (inactive)
Cc1cccc(NC(=O)Nc2cccc(Oc3c(F)c(F)c(F)c(F)c3F)c2)c1	7.92% (inactive)
C=CCN(C(=O)c1cc(C)cc(C)c1)C1(C(=O)Nc2ccccc2)CCN(C(C)C)CC1	7.82% (inactive)
COc1ccc(Cc2nnnn2CC(=O)O)cc1	-1.14% (inactive)
Fc1ccc2nc(-c3ccccc3)nc(SCc3nnc(-c4ccccc4)o3)c2c1	-4.64% (inactive)
O=C(/C=C/c1ccc(Cl)cc1)Nc1ccc(Br)cn1	14.3% (inactive)
CCn1nc(C)c(NC(=O)/C=C/c2ccc(OC)c(COc3ccc(Br)cc3)c2)c1C	2.79% (inactive)
Cc1ccc(-c2ccc(/C=C(\C#N)C(N)=S)o2)c([N+](=O)[O-])c1	16% (active)
CCC(C)N1CC(=O)N2Cc3[nH]c4ccccc4c3C[C@H]2C1=O (some centres undefined)	-5.44% (inactive)
COc1ccc(-c2nn(C)c(=O)c3ccccc23)cc1CNC(=O)C1CCCCC1	-2.76% (inactive)
Cc1ccccc1-n1c(C)cc(/C=C2\NC(=O)NC2=O)c1C	52% (active)

SMILES	max response
CCN(CC)c1ccc(/C=N/Nc2nc(C)cc(C)n2)c(O)c1	22.2% (active)
CCN(CC)C(=O)CSC(Nc1cccc(F)c1)=C(C#N)C#N	-0.453% (inactive)
CCCOc1cccc(C(=O)Nc2ccccc2C(=O)N2CCN(C)CC2)c1	-0.829% (inactive)
O=C(O)CCn1c(Cc2ccccc2)nc2ccccc21	-1.08% (inactive)
COc1ccccc1CNC(=O)[C@@H]1CCCN1C(=O)[C@@H]1Cc2ccccc2CN1C(=O)OC(C)(C)C	8.54% (inactive)
O=C(CCN1C(=O)c2ccccc2C1=O)NCCN1CCOCC1	-0.442% (inactive)
O=[N+]([O-])c1ccc2nc(-c3ccccn3)[nH]c2c1	51% (active)
CC(OC(=O)c1ccccc1N1C(=O)C2C3CCC(C3)C2C1=O)C(=O)c1ccccc1 (centres undefined)	-0.595% (inactive)
Cc1nnc(NCCO)c2ccccc12	4.14% (inactive)
O=C(CCn1nnc2ccccc21)OCC(=O)c1ccc([N+](=O)[O-])cc1	-6.28% (inactive)
COc1cc(C(=O)NCc2nnc(SCC(=O)c3ccc(Cl)cc3)o2)cc(OC)c1OC	2.18% (inactive)
CCOC(=O)C1(CCc2ccccc2)CCN(Cc2ccco2)CC1	8.52% (inactive)
Cc1ccc(NC(=O)CC2S/C(=N/N=C3\CCCc4ccccc43)NC2=O)cc1 (centres undefined)	-4.9% (inactive)
CCOC(=O)c1cc(S(=O)(=O)NCCc2ccc(OC)c(OC)c2)cn1C	-2.67% (inactive)
CCn1nc(C)c(CN2CCN(Cc3ccc(OC)c(C)c3C)C(CCO)C2)c1C (centres undefined)	-1.08% (inactive)
COc1ccc(-c2nc3ccccc3n2CCC(C)C)cc1OC	-2.09% (inactive)
O=C(Nc1ccon1)c1sc2ccccc2c1Cl	64.4% (active)
COc1ccc(/C=N/NC(=O)c2ccc(Cl)cc2)cc1COC(C)=O	1.21% (inactive)
Cc1cc(C)cc(NC(=O)NC2CCN(CC(=O)Nc3cccc(Cl)c3C)CC2)c1	-0.314% (inactive)
Fc1cccc2ncnc(OCc3ccccc3)c12	6.13% (inactive)
O=C1CCCCC1C(=O)c1ccccc1 (centres undefined)	12.6% (inactive)
Cc1c(C(=O)Nc2cccc(Cl)c2)cn2c(nc3ccccc32)c1C#N	-2.2% (inactive)
CCC(C)C(NC(=O)C1CCC(=O)N1C(=O)OCc1ccccc1)C(=O)NC(C(=O)N1CCCC1C(N)=O)C(C)CC (centres undefined)	-2.75% (inactive)
Cc1ccc(C2CN(C)CC2C(=O)c2ccc(F)cc2)cc1 (centres undefined)	-3.61% (inactive)

SMILES	max response
CNC(=O)c1cccc2nc3ccccc3nc12	1.67% (inactive)
Cc1nn(C)cc1/C=C1\CCC/C(=C\c2cn(C)nc2C)C1=O	18.2% (active)
Cc1ccc2occ(/C=N/NC(=O)c3ccccc3C)c(=O)c2c1	9.31% (inactive)
COc1ccc(C(=O)/C=C/c2ccc(OC3CSC3)cc2)cc1	-1.52% (inactive)
COc1ccc(/C=C2\CCCC3C2=NN(C(=O)c2scnc2C)C3c2ccc(OC)cc2)cc1 (centres undefined)	11.8% (inactive)
O=C(Nc1cccc2cccnc12)C(F)(F)F	-1.21% (inactive)
O=C(NCc1ccco1)/C(=C\c1cccc([N+](=O)[O-])c1)NC(=O)c1ccco1	-3.43% (inactive)
CC(C)N(C(=O)c1ccc(-c2ccccc2F)cc1)C(C)C	-2.02% (inactive)
COc1cc(NC(=O)C2=C(C)OCCS2)c(Cl)cc1C(=O)NCCN1CCN(C)CC1	-6.54% (inactive)
CN(c1cccc(NC(=O)c2ccc(CN3CCc4ccccc4C3)cc2)c1)S(C)(=O)=O	-1.55% (inactive)
COC(=O)c1c(NC(=O)c2ccc(S(=O)(=O)N3CCOCC3)cc2)sc2c1CCN(C(C)C)C2	-1.08% (inactive)
CCOCCCNC(=O)c1c[nH]c2cc(C)ccc2c1=O	15.4% (active)
CC(C)(C)NC(=O)CSC(=Nc1ccccc1F)NC#N	27.7% (active)
CCn1cc(CN2CCC(n3nccc3NC(=O)CCCc3ccccc3)CC2)c(C)n1	-2.15% (inactive)
CC(=O)N1CCc2cc(S(=O)(=O)NC3CCCCC3)ccc21	-2.05% (inactive)
O=C(N/N=C/c1cccnc1)c1ccc(NC(=O)c2ccc(F)cc2)cc1	-1.26% (inactive)
Cc1ccc(O)c(-c2cc(C(=O)NCc3ccccc3)[nH]n2)c1	11.1% (inactive)
COc1ccc(C(=O)CC2C(=O)N(C)C(=O)N(C)C2=O)cc1	4.98% (inactive)
CC1COc2ccccc2N1C(=O)c1ccc(F)cc1 (centres undefined)	-4.53% (inactive)
CCOc1cccc(-c2nnc(SCC(=O)NC3CC3)n2C)c1	5.85% (inactive)
CC(=O)NC1C(Oc2ccc(C)cc2)OC2COC(c3ccco3)OC2C1O (centres undefined)	-5.51% (inactive)
COc1ccc(C(=O)OCC(=O)NCC2CCCO2)cc1[N+](=O)[O-] (centres undefined)	0.371% (inactive)
O=c1onc(-c2c(F)cccc2F)n1-c1ccccc1Cl	-4.66% (inactive)
O=C(NCCc1ccccn1)c1cccnc1Oc1ccc(Cl)cc1	0.291% (inactive)

SMILES	max response
O=C(CCNC(=O)C1CCN(S(=O)(=O)c2ccccc2)CC1)NC1CC1	11.4% (inactive)
COC(=O)c1ccc(CSc2nc3cc(Cl)ccc3o2)cc1	-2.59% (inactive)
COc1ccccc1C1/C(=C(/O)c2ccc(OC(C)C)cc2)C(=O)C(=O)N1c1cc(C)on1 (centres undefined)	-2.72% (inactive)
COCCC(=O)N1CCC(Oc2ccc(C(=O)NCc3ccon3)cc2)CC1	2.55% (inactive)
C[C@H](NC(=O)c1nc[nH]c1C(=O)NCC(=O)OC(C)(C)C)C(=O)OCc1ccccc1	-0.808% (inactive)
CN(C(=O)CC1C(=O)NCCN1Cc1ccc(F)cc1Cl)C1CCCCC1 (centres undefined)	-2.54% (inactive)
Cc1ccc(CN(Cc2cccnc2)C(=S)Nc2cccc(Cl)c2C)cc1	9.59% (inactive)
Cc1cc(C)nc(S/C=C/C(=O)c2ccccc2)n1	109% (active)
O=C1CCCC(O)=C1N=Nc1ccc(S(=O)(=O)N2CCOCC2)cc1	16% (inactive)
S=c1[nH]nc(CSCc2ccc(Cl)cc2Cl)n1-c1ccccc1	-1.69% (inactive)
COc1ccc(NC(=O)CSc2nc(SC)ns2)c(OC)c1	42.1% (active)
Cc1ccc(S(=O)(=O)c2nnn3c2nc(N2CCN(c4ccccn4)CC2)c2ccccc23)cc1	-2.94% (inactive)
Cc1cc(CNCc2c(C(=O)N(C)Cc3ccccc3)nc3ccccn23)nn1C	1.54% (inactive)
CC(C)[C@H](NC(=O)N1CCn2c1nc1ccccc12)C(=O)NC1CC1	12.8% (active)
O=C(N/N=C/c1ccc2c(c1)OCO2)c1ccc(Cn2cc([N+](=O)[O-])cn2)o1	12.3% (inactive)
COc1ccc(NC(=O)C/C(C)=N/NC(=O)c2cnccn2)cc1Cl	53.7% (active)
CCN(CC(=O)Nc1ccc2c(c1)OCCO2)Cc1cc(=O)oc2cc(C)c(C)cc12	11.2% (active)
CCOC(=O)c1sc(/N=C/C2=C(O)CC(C)(C)CC2=O)c(C(=O)OCC)c1C	65.5% (active)
C[C@H](C(=O)CC(=O)OC(C)(C)C)[C@H](O)c1ccc(C(F)(F)F)cc1	1.49% (inactive)
Cc1ccc(/C=N/NC(=O)c2cc3ccccc3cc2O)o1	19.4% (active)
Cc1ccc2[nH]c3c(=O)n(CC(=O)NCCc4ccc(Cl)cc4)ncc3c2c1	4.22% (inactive)
O=C(Nc1cccc(NC(=O)c2ccc(Br)cc2)c1)c1ccccc1	2.45% (inactive)
